# NPC1 promoter act – qHTS Assay for NPC1 Promoter Activators | Huh7 NPC1 promoter luciferase reporter, 24 h | 320,000 tested, 2.4% active | AID 485313, 2010 | Potency, µM (series often up to 9.22 µM), inactives show at the highest dose activation, usual class: activators; also: % of control where 0% means no effect; nearly all actives have a fitted effect of over 60% in size
#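 Luciferase expression driven by the NPC1 promoter was measured in stably transfected Huh7 cells after a 24 h compound incubation, using a luciferase reagent and a luminescence read.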
# FLuc modulator – qHTS profiling assay for firefly luciferase inhibitor/activator using purifed enzyme and Km concentrations of substrates (counterscreen for miR-21 project) | purified FLuc, Km substrates, luminescence inhibition | AID 588342, 2011 | 360,000 tested, 6.9% active | Luciferin 4-monooxygenase (Photinus pyralis), P08659 | Potency, µM (series often up to 57.5 µM), for inactives: top-dose activity change, negative = inhibition, most hits filed as inhibitors;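 also: plate controls were vehicle for no effect and reference inhibitor for full effect; nearly all actives have a fitted effect of over 55% in size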
# Target sequence (P08659 whole entry, looked up): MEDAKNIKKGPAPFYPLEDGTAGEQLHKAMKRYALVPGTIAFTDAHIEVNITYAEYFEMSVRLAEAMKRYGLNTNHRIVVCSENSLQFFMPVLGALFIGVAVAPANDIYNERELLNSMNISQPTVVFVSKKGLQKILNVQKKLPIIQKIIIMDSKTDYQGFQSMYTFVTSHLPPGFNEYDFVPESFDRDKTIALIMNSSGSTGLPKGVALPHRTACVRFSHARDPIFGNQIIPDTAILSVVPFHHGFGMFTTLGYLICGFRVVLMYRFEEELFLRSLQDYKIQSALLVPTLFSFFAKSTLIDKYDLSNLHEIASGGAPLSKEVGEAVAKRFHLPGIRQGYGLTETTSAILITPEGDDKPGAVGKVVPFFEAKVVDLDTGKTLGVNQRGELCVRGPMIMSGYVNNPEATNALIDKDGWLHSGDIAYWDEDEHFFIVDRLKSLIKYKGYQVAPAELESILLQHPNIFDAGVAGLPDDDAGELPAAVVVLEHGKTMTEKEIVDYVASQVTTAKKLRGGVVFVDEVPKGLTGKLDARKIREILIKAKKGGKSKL
#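 Biochemical qHTS of compounds, final roughly 60 µM downward over six points, against 10 nM purified firefly luciferase using Km concentrations of substrates (10 uM D-luciferin, 10 uM ATP) in Tris acetate pH 7.5 buffer; luminescence output.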
# Rab9 prom act – qHTS Assay for Rab9 Promoter Activators. Huh7 Rab9 promoter-luciferase reporter, luminescence, 24 h. Potency, µM (doses to about 9.22 µM), for the others: at the top dose activation, negative = inhibition, actives largely listed as activators. 320,000 tested, 2.8% active; also: % of control where 0% means no effect; nearly all actives have a fitted effect of over 60% in size
#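 Cell-based reporter: Huh7 stable for Rab9 promoter-driven luciferase, plated in reduced-serum medium with 10% FBS at 1500 cells/well, compound-treated 24 h at 37 °C, luminescence read after 10 min reagent.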
# ELG1 genotox – qHTS screen for small molecules that induce genotoxicity in human embryonic kidney (HEK293T) cells expressing luciferase-tagged ELG1; HEK293T ELG1-luciferase reporter, luminescence, 16 h; Potency, µM (doses to about 46 µM), without a hit: at the top dose activity change, positive = activation, most hits filed as activators; 330,000 tested, 1.3% active; also: % of control where 0% means no effect; nearly all actives have a fitted effect of over 60% in size
#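 Step 1: seed 2,000 HEK293T ELG1-luciferase cells per well. Step 2: add compound or DMSO, incubate 16 hr at 37 °C. Step 3: ONE-Glo, 30 min at room temperature, read luminescence.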
# SMN2 splice up – qHTS Assay for Enhancers of SMN2 Splice Variant Expression | HEK293 SMN2-luciferase splicing reporter, luminescence, 30-36 h | Potency, µM (doses to about 46.1 µM), without a hit: top-dose activity change, positive = activation, usual class: activators | 210,000 tested, 2.8% active | AID 1458, 2008; also: % of control where 0% means no effect; nearly all actives have a fitted effect of over 55% in size
#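 HEK293 cells carry an SMN2 […]–luciferase reporter in which exon 7 inclusion puts luciferase in frame. Cells were plated 10-12 h before compound addition, then incubated 30-36 h at 37C. ONE-Glo luminescence was read; sodium butyrate at 4.5 mM final served as control.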
# An asterisk follows results filed as active; u = inconclusive; x = no result given; [ ] = dose if it differs, or a comment. Most compounds without a hit are left out; they make up all but 7.5% or so of the library. Calls follow the shape of the dose curve; as a rule, active = well fitted curve in the direction sought with a large enough effect; inconclusive = small, poorly fitted or top-dose-only effect, or another doubt; inactive = no such curve, though single readings can be large; an effect the other way counts as inactive or inconclusive. Potency is read from the fitted curve at half-maximal effect.
SMILES,NPC1 promoter act,FLuc modulator,Rab9 prom act,ELG1 genotox,SMN2 splice up
CCCn1nnc(NC(=O)c2sc3ccccc3c2Cl)n1,u,27µM*,3.2µM*,9.2µM*,u
O=S(=O)(c1cccc(-c2nnc(SCc3nc4ccccc4s3)o2)c1)N1CCOCC1,u,19µM*,u,6%,0%
CCN(CC)S(=O)(=O)c1ccc(NC(=O)c2ccc3c(=O)n4c(nc3c2)CCCCC4)cc1,x,2%,x,x,-65%
Cn1cnc2c(=O)[nH]cc([N+](=O)[O-])c21,-3%,-1%,-38%,1%,28%
Cc1ccc(S(=O)(=O)N2CCOCC2)cc1NC(=O)CNCC1CCCCC1,-8%,-1%,-5%,-6%,-7%
CCN(CC)C(=O)CSc1nc2ccc(NC(=O)CSc3nccn3C)cc2s1,9%,19µM*,1%,-5%,-41%
COc1cccc(N2C(=O)N(CC(=O)NCc3cccc(OC)c3OC)c3ccccc3S2(=O)=O)c1,x,0%,x,x,x
O=C(N/N=C/c1ccc(F)cc1)c1cccc(NC(=O)c2ccc(F)cc2)c1,23%,8.5µM*,u,-10%,x
CN(C)c1ccc(C=NCC2COc3ccccc3O2)cc1 (stereo not given),-5%,12µM*,-4%,3%,x
O=C(Nc1ccccc1C(=O)O)c1cccc(NC(=O)c2ccc(Br)o2)c1,-2%,19µM*,2%,1%,4%
CCOC(=O)c1cccc(NC(=O)c2cccs2)c1,27%,21µM*,18%,u,-11%
C/C(=N/NC(=O)c1cccs1)c1c(C)[nH]n(-c2nc3ccccc3s2)c1=O,2µM*,0.6µM*,2µM*,u,11µM*
Cc1sc2ncnc(N/N=C/c3cccc(O)c3)c2c1C,2%,11µM*,-4%,u,u
CCn1c(/C=C/c2ccccc2)nc2ccccc2c1=O,-1%,-17%,0%,-7%,x
Cc1nc(NC(=S)NC(=O)c2ccco2)sc1C(=O)N(C)C,21%,-14%,24%,12%,x
COC(=O)C(Cc1ccc(OC(=O)c2ccccc2Cl)cc1)N1Cc2ccccc2C1=O (stereo not given),u,u,4µM*,15%,28%
Cc1ccc2nc(COc3ccc(Cl)cc3)cc(=O)n2c1,3.5µM*,u,1.3µM*,23%,13µM*
CN1CCN(c2ccc(NC(=O)c3ccccc3Br)cc2)CC1,u,u,u,15µM*,u
COc1ccc(C(=O)/C=C/c2ccccc2)c(O)c1,u,6µM*,u,-3%,-19%
CC1Cc2cc(-c3csc(N)n3)ccc2O1 (stereo not given),u,9.5µM*,1.3µM*,u,x
C[C@H]1COC(=O)[C@H](Cc2ccc(F)cc2)CC/C=C/C[C@@H](CC(=O)N(CCO)Cc2ccccc2)C(=O)N1,x,x,x,-8%,x
Cc1c(C(=O)Nc2cccc(S(=O)(=O)N3CCOCC3)c2)oc2ccc(Br)cc12,x,x,x,1%,x
O=C(CSc1ccc2nnc(CCNC(=O)c3ccccc3)n2n1)Nc1ccccc1,-3%,-2%,1%,2%,-17%
Cc1ccc(NC(=O)c2cnn(-c3ccc(C)c(C)c3)c2C2CCN(C(=O)OC(C)(C)C)CC2)c(C)c1,x,2%,x,x,19%
Cc1nn(C)c(C(=O)NNC(=O)NC2CCCCC2)c1Cl,2%,2%,0%,-4%,x
SMILES,NPC1 promoter act,FLuc modulator,Rab9 prom act,ELG1 genotox,SMN2 splice up
COc1cc(-c2nnc(SCCOc3cc(C)cc(C)c3)o2)cc(OC)c1OC,x,15µM*,x,x,x
O=C(Nc1ccc(NC(=O)c2cc3ccccc3o2)cc1)c1ccco1,13%,-15%,20%,6%,x
Cc1ccccc1OCc1nc(-c2ccc(Br)o2)no1,11%,17µM*,8%,u,11%
Cc1cc(C)n2nc(SCC(=O)N3CCCC(C)C3)nc2n1 (stereo not given),x,x,x,2%,x
COc1ccc(NC(=O)c2cc3cccc(OC)c3oc2=Nc2ccc(C(=O)O)cc2)cc1OC,-5%,-1%,-7%,6%,10%
O=C(Nc1sc2c(c1C(=O)O)CCCC2)c1ccc(Cl)cc1,25%,19µM*,27%,-2%,x
Cc1ccc(C(=O)COC(=O)c2cc(=O)[nH]c3ccccc23)cc1C,2%,1.1µM*,u,21µM*,21%
O=C(Nc1ccccc1Cl)c1cc2ccccc2o/c1=N\O,3.2µM*,2.1µM*,2.5µM*,16µM*,x
NNC(=O)CSc1ncc(-c2ccccc2)[nH]1,-5%,-4%,0%,8%,x
Cc1c(CCC(=O)NCC(=O)NCC(=O)O)c(=O)oc2cc3oc4c(c3cc12)CCCC4,-4%,21µM*,1%,0%,x
O=C(c1ccccc1Cl)N1CCN(S(=O)(=O)c2cccs2)CC1,1%,1%,7%,2%,x
CS(=O)(=O)c1ccc(C(=O)Nc2cc(-c3ccccc3)nn2-c2ccccc2)cc1,7%,-19%,2%,-4%,x
NS(=O)(=O)c1cccc(NC(=O)c2ccno2)c1,-1%,-2%,1%,0%,x
COc1cccc([C@@H]2Oc3ccc(OC)cc3C[C@H]2OC(=O)N[C@H](C)C2CCCCC2)c1,x,x,x,x,3%
O=C(O)c1ccc(Nc2nc3ccccc3n3cnnc23)cc1,x,7.6µM*,x,x,0%
N#C/C(=C\c1ccncc1)c1nc2ccccc2o1,0%,-17%,11%,3%,x
COc1ccc(/C=C/C(=O)c2ccc(NC(=O)c3cccs3)cc2)cc1OC,u,13µM*,u,u,16µM*
Cc1ccc(C(=O)Nc2ccccc2C(=O)NC(Cc2ccccc2)C(=O)O)cc1 (stereo not given),14%,11µM*,24%,13%,13%
NS(=O)(=O)c1ccc(NC(=O)CCc2ccccc2)cc1,2%,-3%,11%,-2%,-23%
Cc1ccc(NC(=O)COC(=O)C2=COCCO2)cc1,-3%,u,2%,8%,-5%
O=C(Nc1ccc([N+](=O)[O-])cc1)Nc1ccc2c(c1)OCCO2,1µM*,2.1µM*,0.79µM*,-6%,6.3µM*
CCN(CC)S(=O)(=O)c1cc(NC(=O)C2CSC3(C)CCC(=O)N23)ccc1C (stereo not given),-3%,3%,-2%,-3%,x
COc1cc(NS(=O)(=O)c2ccc(N/C=C(\C#N)c3nc4ccccc4o3)cc2)nc(OC)n1,-4%,3%,-6%,-1%,27%
c1ccc(CSc2nnc(-c3c[nH]c4ccccc34)o2)cc1,u,8.5µM*,u,u,u
CC(C)COc1ccc(C(=O)NCC2OCCc3ccccc32)cc1 (stereo not given),x,u,x,x,-10%
